The source of these data is PubChem BioAssay (NCATS).

Experiment [1] in a line: Primary qHTS for small molecule stabilizers of the endoplasmic reticulum resident proteome: Secreted ER Calcium Modulated Protein (SERCaMP) assay (AID 1508630; active = well fitted curve in the direction sought with a large enough effect; an effect the other way counts as inactive or inconclusive). The conditions noted are these: SH-SY5Y GLuc-SERCaMP (Gaussia luciferase released on ER calcium loss) secretion, thapsigargin, luminescence; series mostly up to 38.4 µM. The essentials: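 GLuc-SERCaMP-expressing SH-SY5Y cells, pretreated 16 h with compound, are challenged with thapsigargin to empty ER calcium stores; after 4 h, coelenterazine is added directly to the medium and luminescence is imaged.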
(In qHTS, concentration-response curves come from the screen itself.)

Experiment [2] can be described thus: A High-Content qHTS Against Drug Library for the Identification of Small Molecules that Inhibit DYT1 Early Onset Primary Dystonia-Associated Cell Pathology (AID 1645839; calls by dose curve). The conditions noted are these: HEK293 Flp-In EGFP-delE TorsinA, punctate imaging, 48 h; series mostly up to 46.1 µM. An outline of the steps: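 Flp-In T-REx 293 cells with tetracycline-inducible EGFP-delE hTOR1A (WT EGFP-hTOR1A as reference), 800 cells/well; compound added with tetracycline, 48 h at 37 C. Fixed, permeabilized cells imaged; %pathology (punctate TorsinA) primary, cell count counterscreen.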

Experiment [3] deals with Cytochrome P450 2D6 (Homo sapiens) (UniProt P10635). The experiment is described as follows: Cytochrome P450 family 2 subfamily D member 6 (CYP2D6) small molecule antagonists: luciferase biochemical (cell-free) qHTS assay (AID 1645840). Also: nearly all actives have a fitted effect of over 55% in size. Also: potency is read from the fitted curve at half-maximal effect. The conditions noted are these: P450-Glo CYP2D6 enzyme, luciferin luminescence, 1 h; series mostly up to 57.4 µM. The essentials: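 P450-Glo luminescent screen: recombinant CYP2D6 enzyme–proluciferin substrate mix preincubated with compound 10 min at room temperature, then NADPH regeneration added for 1 h at room temperature. Detection reagent added for 20 min; luciferin light read as relative luminescence units.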

In experiment [4] the target is Cytochrome P450 2C9 (Homo sapiens) (UniProt P11712). The experiment can be described thus: Cytochrome P450 family 2 subfamily C member 9 (CYP2C9) small molecule antagonists: luciferase biochemical (cell-free) qHTS assay (AID 1645842). Also: nearly all actives have a fitted effect of over 55% in size. Also: potency is read from the fitted curve at half-maximal effect. The following applies: P450-Glo CYP2C9 enzyme assay, luciferin luminescence; series mostly up to 57.4 µM. The essentials: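 Luminescence, after 20 min with luciferin detection reagent, reflected CYP2C9 turnover during a 1 h NADPH-driven reaction at 37C. Enzyme-substrate mix contained 0.4% bovine serum albumin and was preincubated with compound 10 min at room temperature.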

Experiment [5] addresses Calcium and integrin-binding protein 1 (Homo sapiens) (UniProt Q99828). The experiment is described as follows: Primary qHTS for Identification of Calcium Integrin Binding Protein 1 (CIB1) Competitor (AID 1508620; active = well fitted curve in the direction sought with a large enough effect; an effect the other way counts as inactive or inconclusive; also: top concentration of the series differs between compounds). The conditions noted are these: CIB1-GST / FITC-alphaIIb peptide fluorescence polarization; series mostly up to 114 µM. An outline of the steps: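 Fluorescence polarization competition: GST-tagged CIB1 (1 uM final) preincubated with compound 15 min at room temperature, then FITC-labelled alphaIIb peptide (100 nM final) added. After 15 min at room temperature, polarization read at Ex 480/Em 540.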

Experiment [6] deals with Cytochrome P450 3A4 (Homo sapiens) (UniProt P08684). The experiment can be described thus: Cytochrome P450 family 3 subfamily A member 4 (CYP3A4) small molecule antagonists: luciferase qHTS assay (AID 1645841). Also: nearly all actives have a fitted effect of over 45% in size. The conditions noted are these: P450-Glo CYP3A4 enzyme assay, luciferin luminescence; series mostly up to 57.4 µM. An outline of the steps:
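P450-Glo CYP3A4 enzyme with proluciferin substrate preincubated 10 min with compound at room temperature, then NADPH regeneration 1 h. Luciferin detection reagent added for 20 min; luminescence recorded. Ketoconazole positive control.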

A short description of experiment [7]: Counterscreen qHTS for small molecule stabilizers of the endoplasmic reticulum resident proteome: GLuc-NoTag assay (AID 1508627; active = well fitted curve in the direction sought with a large enough effect; an effect the other way counts as inactive or inconclusive;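 also: SH-SY5Y cells given compound then 100 nM thapsigargin to empty ER calcium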). The conditions noted are these: Gaussia luciferase NoTag secretion counterscreen, luminescence, thapsigargin 100 nM for final 4 h; series mostly up to 76.4 µM. The essentials:
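SH-SY5Y cells stably expressing constitutively secreted GLuc without SERCaMP tag, exposed to compound for 19 hr, then to 100 nM thapsigargin for 4 hr at 37C. Medium luciferase was read by coelenterazine luminescence without lysis.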
A general note: The purpose of a counterscreen is to sort out artefacts and off-target activity.

Where “and” joins values, the source holds several entries; their conditions need not be identical. Equal entries are not always repeated. Inconclusive results are not listed. Calls of active or inactive are those of the source. Unless noted, calls follow the shape of the dose curve; as a rule, active = well fitted curve in the direction sought with a large enough effect in the repeat runs; inconclusive = weak or mixed curves; inactive = no such curve, though single readings can be large; an effect the other way counts as inactive or inconclusive.

Cytochrome P450 2D6 (Homo sapiens), sequence (P10635 whole entry, looked up): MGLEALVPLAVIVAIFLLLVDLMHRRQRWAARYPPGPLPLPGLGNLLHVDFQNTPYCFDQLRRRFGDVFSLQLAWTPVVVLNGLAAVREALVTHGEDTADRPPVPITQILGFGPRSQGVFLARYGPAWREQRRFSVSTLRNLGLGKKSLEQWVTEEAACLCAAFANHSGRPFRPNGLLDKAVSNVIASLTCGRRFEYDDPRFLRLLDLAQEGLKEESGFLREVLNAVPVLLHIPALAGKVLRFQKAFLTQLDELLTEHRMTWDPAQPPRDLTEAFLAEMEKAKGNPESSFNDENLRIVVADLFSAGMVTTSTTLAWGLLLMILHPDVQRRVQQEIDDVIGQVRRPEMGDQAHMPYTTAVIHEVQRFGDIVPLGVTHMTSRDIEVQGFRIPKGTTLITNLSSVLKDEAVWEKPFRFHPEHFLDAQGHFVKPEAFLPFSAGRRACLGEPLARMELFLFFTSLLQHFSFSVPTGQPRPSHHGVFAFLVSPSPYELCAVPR
Cytochrome P450 2C9 (Homo sapiens), sequence (P11712 whole entry, looked up): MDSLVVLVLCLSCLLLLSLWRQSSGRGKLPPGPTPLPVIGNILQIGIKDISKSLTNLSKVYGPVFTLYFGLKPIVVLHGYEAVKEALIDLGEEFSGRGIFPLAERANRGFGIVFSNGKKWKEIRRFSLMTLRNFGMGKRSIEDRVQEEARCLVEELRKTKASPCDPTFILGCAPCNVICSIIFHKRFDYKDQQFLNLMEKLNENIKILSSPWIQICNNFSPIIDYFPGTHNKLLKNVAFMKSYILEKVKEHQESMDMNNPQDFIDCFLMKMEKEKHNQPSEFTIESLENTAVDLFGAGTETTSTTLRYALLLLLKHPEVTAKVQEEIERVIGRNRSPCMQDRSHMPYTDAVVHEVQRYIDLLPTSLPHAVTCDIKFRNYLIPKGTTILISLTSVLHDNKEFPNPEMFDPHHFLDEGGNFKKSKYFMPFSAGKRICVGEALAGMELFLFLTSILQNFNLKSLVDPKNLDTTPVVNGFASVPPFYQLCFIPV
Calcium and integrin-binding protein 1 (Homo sapiens), sequence (Q99828 whole entry, looked up): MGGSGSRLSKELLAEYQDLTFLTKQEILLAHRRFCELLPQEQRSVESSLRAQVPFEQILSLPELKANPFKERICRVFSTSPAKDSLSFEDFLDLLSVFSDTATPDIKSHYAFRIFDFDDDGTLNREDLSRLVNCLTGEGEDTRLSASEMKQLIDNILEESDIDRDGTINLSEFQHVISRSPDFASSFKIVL
Cytochrome P450 3A4 (Homo sapiens), sequence (P08684 whole entry, looked up): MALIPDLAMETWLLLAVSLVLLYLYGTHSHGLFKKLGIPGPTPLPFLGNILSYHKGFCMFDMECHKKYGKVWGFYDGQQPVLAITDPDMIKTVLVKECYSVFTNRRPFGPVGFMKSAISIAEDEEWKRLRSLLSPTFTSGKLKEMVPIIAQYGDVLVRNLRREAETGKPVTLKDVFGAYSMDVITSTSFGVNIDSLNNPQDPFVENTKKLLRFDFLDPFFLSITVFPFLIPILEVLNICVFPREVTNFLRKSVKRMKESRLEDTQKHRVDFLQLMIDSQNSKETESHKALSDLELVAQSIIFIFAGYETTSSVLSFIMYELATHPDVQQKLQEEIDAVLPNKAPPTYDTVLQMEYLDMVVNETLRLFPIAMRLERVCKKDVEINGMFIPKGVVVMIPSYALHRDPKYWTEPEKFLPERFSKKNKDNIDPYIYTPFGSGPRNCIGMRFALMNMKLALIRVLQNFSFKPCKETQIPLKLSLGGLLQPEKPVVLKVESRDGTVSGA

Take `OC1C(O)C(O)C(O)C(O)C1O` (stereo unspecified): the Potency result in experiment [1], in experiment [2], in experiment [3] and in experiment [4] was “inactive” throughout.
Regarding `CCOc1ccc(NC(C)=O)cc1`, the Potency result in experiment [1], in experiment [2], in experiment [3] and in experiment [4] was “inactive” in each case.
Take `CC(=O)O[C@]1(C(C)=O)CC[C@H]2[C@@H]3C=C(Cl)C4=CC(=O)CC[C@]4(C)[C@H]3CC[C@@]21C`: the Potency result in experiment [1], in experiment [2] and in experiment [3] was “inactive” in each case. Moreover, the Potency in experiment [4] is 8.71 µM (active).
On to `CC(=C(CCOC(=O)C(C)C)SSC(CCOC(=O)C(C)C)=C(C)N(C=O)Cc1cnc(C)nc1N)N(C=O)Cc1cnc(C)nc1N`, for which the Potency result in experiment [1], in experiment [2], in experiment [3] and in experiment [4] was “inactive” in each case.
In the case of `CC(C)Cc1ccc(CC(=O)O)cc1`, the Potency result in experiment [1], in experiment [2], in experiment [3] and in experiment [4] was “inactive” in each case.
Consider `O=C(Nc1ccccc1)OCC(CN1CCCCC1)OC(=O)Nc1ccccc1` (stereo unspecified), for which the Potency entry in experiment [5] was “inactive”. The Potency in experiment [3] is 0.155 µM (active); in experiment [4] it was 13.8 µM (active).
In the case of `Nc1ccc(S(=O)(=O)Nc2cnc3ccccc3n2)cc1`, the Potency result in experiment [5] and in experiment [3] was “inactive” in each case. In experiment [4], the Potency is 15.5 µM (active).
With `COc1ccc(C(=O)c2ccccc2O)c(O)c1`, the Potency entry in experiment [1] and in experiment [2] was “inactive” throughout.
Consider `CO[C@]12C[C@@H](COC(=O)c3cncc(Br)c3)CN(C)[C@@H]1Cc1cn(C)c3cccc2c13`, for which the Potency result in experiment [1], in experiment [2] and in experiment [4] was “inactive” in each case. Moreover, the Potency in experiment [3] is 0.0155 µM (active).
For the molecule `CC(=O)Nc1ccc(OC(=O)c2ccccc2OC(C)=O)cc1`, the Potency result in experiment [5], in experiment [2] and in experiment [4] was “inactive” each time. Moreover, the Potency in experiment [3] is 15.5 µM (active).
Consider `CC(C)Nc1cccnc1N1CCN(C(=O)c2cc3cc(NS(C)(=O)=O)ccc3[nH]2)CC1`, for which the Potency result in experiment [5] and in experiment [2] was “inactive” each time. Further, the Potency is 6.92 µM (active) in experiment [3] and 1.95 µM (active) in experiment [4].
Consider `CCc1nn(CCCN2CCN(c3cccc(Cl)c3)CC2)c(=O)n1CCOc1ccccc1`, for which the Potency entry in experiment [5] and in experiment [4] was “inactive” each time. Besides, the Potency in experiment [3] is 0.977 µM (active).
In the case of `Cc1ccc(O)c([C@H](CCN(C(C)C)C(C)C)c2ccccc2)c1`, the Potency entry in experiment [5] and in experiment [4] was “inactive” each time. In addition, the Potency in experiment [3] is 2.45 µM (active) and 2.13 µM (active).
Regarding `CC[N+](C)(CC)CCOC(=O)C(O)(c1ccccc1)C1CCCCC1` (stereo unspecified), the Potency result in experiment [1], in experiment [2] and in experiment [4] was “inactive” throughout. The Potency in experiment [3] is 0.776 µM (active).
Turning to `O=C(NCCc1c[nH]c2ccccc12)c1cccnc1`, the Potency result in experiment [1] and in experiment [2] was “inactive” throughout.
As to `CCCCc1cc2ccccc2c(OCCN(C)C)n1`, the Potency result in experiment [5] and in experiment [4] was “inactive” each time. Besides, the Potency in experiment [3] was 2.19 µM (active).
As for `CCN(CC)CCNC(=O)c1cc(Br)c(N)cc1OC`, the Potency entry in experiment [1], in experiment [2] and in experiment [4] was “inactive” in each case. Moreover, the Potency in experiment [3] was 6.92 µM (active).
As to `CC(C)(C)NCC(O)COc1cccc2c1C[C@H](O)[C@H](O)C2` (stereo partly specified), the Potency entry in experiment [1], in experiment [2], in experiment [3] and in experiment [6] was “inactive” in each case.
Consider `CCOC(=O)Nc1ccc2c(c1)N(C(=O)CCN1CCOCC1)c1ccccc1S2`, for which the Potency entry in experiment [1] and in experiment [2] was “inactive” in each case.
As for `COc1cc(C(=O)N2CCCCCCC2)cc(OC)c1OC`, the Potency entry in experiment [1], in experiment [2], in experiment [3] and in experiment [4] was “inactive” throughout.
With `C#C[C@]1(O)CC[C@H]2[C@@H]3[C@H](C)CC4=C(CCC(=O)C4)[C@H]3CC[C@@]21C`, the Potency entry in experiment [1] and in experiment [2] was “inactive” throughout.
On to `O=C(NC1CCN(CCc2c[nH]c3ccccc23)CC1)c1ccccc1`, for which the Potency result in experiment [5] and in experiment [4] was “inactive” each time. Moreover, in experiment [3], the Potency is 1.23 µM (active).
Turning to `CCCCCCCCCCC[C@@H](C[C@@H]1OC(=O)[C@H]1CCCCCC)OC(=O)[C@H](CC(C)C)NC=O`, the Potency result in experiment [5] and in experiment [3] was “inactive” throughout. In addition, the Potency in experiment [4] is 2.75 µM (active).
Regarding `C=C[C@H]1CN2CC[C@H]1C[C@@H]2[C@@H](O)c1ccnc2ccc(OC)cc12`, the Potency result in experiment [7], in experiment [2] and in experiment [4] was “inactive” throughout.
With `C=C1c2cccc(O)c2C(O)=C2C(=O)[C@]3(O)C(O)=C(C(N)=O)C(=O)[C@@H](N(C)C)[C@@H]3[C@@H](O)[C@H]12`, the Potency result in experiment [6] was “inactive”.
